Measurements from PubChem BioAssay (Tox21).
Inconclusive results are not listed. Where a call stands in place of a potency, no number is given. Unmarked numbers belong to inactive results. The source made the active and inactive calls. Calls follow the shape of the full dose curve.

target: Acetylcholinesterase (Homo sapiens) (UniProt P22303); test: Acetylcholinesterase (AChE) small molecule antagonists: colormetric cell-based qHTS assay (AID 1347395); conditions: SH-SY5Y cells AChE activity, colorimetric (Ellman); series mostly up to 115 µM; also: nearly all actives have a fitted effect of over 30% in size
Source text: National Center for Advancing Translational Sciences [NCATS]
Division of Preclinical Innovation [DPI]
U.S. Environmental Protection Agency [EPA]
National Institutes of Environmental Health Sciences [NIEHS]
National Toxicology Program [NTP]
U.S. Food and Drug Administration [FDA]
Acetylcholinesterase (AChE) is the primary cholinesterase in the body that hydrolyzes a key neurotransmitter, acetylcholine. Inhibition of AChE activity can lead to neurotoxicity. The known inhibitors include organophosphorous pesticides (OP), chemical warfare agents, drugs, and various phytochemicals.
A homogenous cell-based assay using the Amplite Colormetric acetylcholinesterase assay kit (AAT Bioquest, Sunnyvale, CA) was used to evaluate the chemicals in the Tox21 10K library that inhibit AChE activity. The assay uses 5, 5-dithiobis-(2-nitrobenzoic acid) (DTNB) to quantify the thiocholine produced from the hydrolysis of acetylthiocholine by AChE from the SH-SY5Y cells.
Tox21 Assay Protocol Summary:
For the cell-based AChE assay, 2,000 SH-SY5Y cells in 4 uL/well were dispensed into black, clear-bottom 1536-well plates using a Multidrop Combi dispenser (Thermo Scientific, MA). The assay plates were incubated overnight at 37 C to allow cells to attach to the wells, followed by the transfer of 23 nL of compound or DMSO (vehicle control) by a Pintool Station (Wako Automation, CA). The plates were incubated for 30 min at 37 C and 5% CO2, followed by the addition of 4 uL of detection cocktail solution (DTNB, acetylthiocholine) into each well using a Flying Reagent Dispenser (Beckman Coulter, CA) and then 90 min incubation at 37 C.
Potency is read from the fitted curve at half-maximal effect.

Acetylcholinesterase (Homo sapiens), sequence (P22303 whole entry, looked up): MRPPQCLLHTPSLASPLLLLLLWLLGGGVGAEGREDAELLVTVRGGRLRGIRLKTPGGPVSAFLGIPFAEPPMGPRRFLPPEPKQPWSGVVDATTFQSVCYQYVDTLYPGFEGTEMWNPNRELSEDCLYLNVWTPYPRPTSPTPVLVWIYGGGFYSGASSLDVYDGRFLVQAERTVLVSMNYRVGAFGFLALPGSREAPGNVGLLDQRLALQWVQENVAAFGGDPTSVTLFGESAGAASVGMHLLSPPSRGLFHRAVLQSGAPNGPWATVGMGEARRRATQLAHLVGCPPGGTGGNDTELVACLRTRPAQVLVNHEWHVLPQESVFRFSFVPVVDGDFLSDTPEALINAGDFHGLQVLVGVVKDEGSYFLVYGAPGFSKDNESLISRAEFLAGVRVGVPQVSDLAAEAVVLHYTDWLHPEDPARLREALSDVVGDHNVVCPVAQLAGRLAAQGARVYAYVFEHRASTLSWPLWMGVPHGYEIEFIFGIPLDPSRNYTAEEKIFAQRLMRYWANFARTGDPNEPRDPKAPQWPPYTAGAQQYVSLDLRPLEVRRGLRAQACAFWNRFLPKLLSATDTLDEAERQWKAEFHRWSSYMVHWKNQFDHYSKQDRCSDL

Compound | Potency | activity, negative = inhibition
CCOCCOCCOC(C)=O | inactive | –
CC(C)(C)c1ccc(C=O)cc1 | inactive | –
CCOC(=O)c1nc(C(Cl)(Cl)Cl)n(-c2ccc(Cl)cc2Cl)n1 | inactive | –
CCCCC(CC)(CO)CO | inactive | –
O=C1C(O)=C(O)C(=O)C(O)=C1O | inactive | –
CC1=CC=C(C(C)C)CC1 | inactive | –
O=C(Cl)c1cccc([N+](=O)[O-])c1 | inactive | –
CCC(Cl)C(Cl)C(Cl)CC(Cl)C(Cl)C(C)Cl (stereo not given) | inactive | –
COC(=O)CCC(=O)O | inactive | –
NC(=O)Nc1ccc(Cl)c(Cl)c1 | inactive | –
CCCCCCCCCCCC(=O)OCC | inactive | –
O=C(OC[C@H]1O[C@@H](OC(=O)c2cc(O)c(O)c(OC(=O)c3cc(O)c(O)c(O)c3)c2)[C@H](OC(=O)c2cc(O)c(O)c(OC(=O)c3cc(O)c(O)c(O)c3)c2)[C@@H](OC(=O)c2cc(O)c(O)c(OC(=O)c3cc(O)c(O)c(O)c3)c2)[C@@H]1OC(=O)c1cc(O)c(O)c(OC(=O)c2cc(O)c(O)c(O)c2)c1)c1cc(O)c(O)c(OC(=O)c2cc(O)c(O)c(O)c2)c1 | – | 1.72% [at 23.6 µM]
CCCC(C)C=O (stereo not given) | inactive | –
COC(=O)c1cc(Cl)ccc1OC | inactive | –
COc1cc(C(=O)NC2CCN(C)CC2)ccc1Nc1ncc2c(n1)N(C1CCCC1)CC(F)(F)C(=O)N2C | 32.6 µM (active) | –
CC1C2CC(CC2C2CCCC(O)C2)C1(C)C (stereo not given) | inactive | –
Cc1cccc(C)c1NC(=O)c1cc(S(N)(=O)=O)c(Cl)cc1O | inactive | –
CN(C)CCOC1=Cc2ccccc2Sc2ccc(Cl)cc21 | inactive | –
CCc1nn(CCCN2CCN(c3cccc(Cl)c3)CC2)c(=O)n1CCOc1ccccc1 | inactive | –
CO[Si](C)(OC)OC | inactive | –

Compound | Potency | activity, negative = inhibition
O=S(=O)(O)c1ccccc1/C=C/c1ccc(-c2ccc(/C=C/c3ccccc3S(=O)(=O)O)cc2)cc1 | inactive | –
Oc1cccc(Nc2ccccc2)c1 | inactive | –
CC1=NS(=O)(=O)c2cc(Cl)ccc2N1 | inactive | –
OCc1ccccn1 | inactive | –
Cc1ccco1 | inactive | –
CC(C)C(O)C(C)(C)CO (stereo not given) | inactive | –
Cc1ccc(C(N)=O)cc1N | inactive | –
COc1cc2nc(N3CCN(C(=O)C4CCCO4)CC3)nc(N)c2cc1OC (stereo not given) | 27.5 µM (active) | –
CCCCCCCCCCCBr | inactive | –
COc1ccc2cccc(CCNC(C)=O)c2c1 | inactive | –
CC1=C2[C@H](/C=C(\C)C(=O)O)CC[C@@H](C)[C@H]2CC1 | inactive | –
CC(C)=CCC/C(C)=C/CC/C(C)=C/CCC(=O)OC/C=C(\C)CCC=C(C)C | inactive | –
CCC(=O)Oc1ccc2c(c1)CC[C@@H]1[C@@H]2CC[C@@]2(C)[C@H]1C[C@@H](OC(=O)CC)[C@@H]2OC(=O)CC | inactive | –
O=C(O)c1ccc2c(c1)nc(C(=O)NC1CCN(C3CC3)CC1)n2Cc1cc(-c2ccc(Cl)s2)on1 | – | -6.96% [at 23.6 µM]
Cc1ccccc1C | inactive | –
CCc1cc(C2=C(C(=O)O)N(c3ccccc3C(F)(F)F)S(=O)(=O)c3ccccc32)cc2c1OCO2 | inactive | –
CCC(C)COC(=O)CC(C)C (stereo not given) | inactive | –
N#CC1(c2ccc(F)cc2)CCC(=O)CC1 | inactive | –
CC(=O)Nc1ccc(S(N)(=O)=O)cc1 | inactive | –
N#CC1(N)CCCCC1 | inactive | –
